PubChem BioAssay
For some of these results: Entries with a potency or affinity are not part of this list. The source made the active and inactive calls.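 How the source made its calls, unless noted: active means compound raising the membrane signal above positive-control mean plus 3 SD in both repeats, and a primary screen hit; inactive means the rest.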

Tests used:
[1] = system: TRPC4 beta (transient receptor potential cation channel C4), mouse; assay: activators of mouse TRPC4 channel, confirmation, cell-based, Fluo4 calcium, HEK293 TRPC4beta/mu-opioid, duplicates, 10 µM (AID 2426;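 active means fluorescence ratio normalized to control raised more than 50% in primary screen plus both repeat runs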;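 on activation: percent rise of integrated ratio over buffer wells lacking compound which define 0%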); details: Fluo4 calcium fluorescence, at 10 µM; hits give high values
[2] = system: transient receptor potential cation channel C4 beta (TRPC4), mouse; assay: activators of mouse TRPC4 channel, confirmation, cell-based, second round, Fluo4, HEK293 TRPC4beta/mu-opioid, 1 µM (AID 2461;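 active means primary screen active and over 50% activation in each of two duplicate runs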); details: Fluo4 calcium fluorescence, at 1 µM; hits give high values
[3] = system: TRPC4 (transient receptor potential cation channel C4 beta), mouse; assay: positive allosteric modulators of mouse TRPC4, confirmation, cell-based, second round, Fluo-4, HEK293 TRPC4beta/mu-opioid, 1 µM (AID 2554;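 active means primary screen hit whose fluorescence ratio, in both repeats, exceeds the weak agonist control mean by 3 SD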); details: DAMGO EC20, Fluo-4 calcium flux, at 1 µM; hits give high values
[4] = system: TRPC4 beta (transient receptor potential cation channel C4), mouse; assay: positive allosteric modulators of mouse TRPC4, confirmation, cell-based, Fluo-4, HEK293 TRPC4beta/mu-opioid (AID 2555;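 active means primary screen hit whose calcium fluorescence ratio, in both repeats, exceeds the weak agonist control mean by 3 SD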); details: DAMGO EC20, Fluo-4 calcium flux, at 10 µM; hits give high values
[5] = biological target: Short transient receptor potential channel 4 (Mus musculus) (UniProt Q9QUQ5); assay: inhibitors of mouse TRPC4 channel, confirmation, cell-based, Fluo4, HEK293 TRPC4beta/mu-opioid (AID 2636;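 active means calcium signal cut by more than 3 SD below the full-agonist control yet still positive, in both repeats and the earlier primary screen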); details: DAMGO, Fluo4 calcium flux, at 10 µM; hits give high values
Short transient receptor potential channel 4 (Mus musculus), sequence (Q9QUQ5 whole entry, looked up): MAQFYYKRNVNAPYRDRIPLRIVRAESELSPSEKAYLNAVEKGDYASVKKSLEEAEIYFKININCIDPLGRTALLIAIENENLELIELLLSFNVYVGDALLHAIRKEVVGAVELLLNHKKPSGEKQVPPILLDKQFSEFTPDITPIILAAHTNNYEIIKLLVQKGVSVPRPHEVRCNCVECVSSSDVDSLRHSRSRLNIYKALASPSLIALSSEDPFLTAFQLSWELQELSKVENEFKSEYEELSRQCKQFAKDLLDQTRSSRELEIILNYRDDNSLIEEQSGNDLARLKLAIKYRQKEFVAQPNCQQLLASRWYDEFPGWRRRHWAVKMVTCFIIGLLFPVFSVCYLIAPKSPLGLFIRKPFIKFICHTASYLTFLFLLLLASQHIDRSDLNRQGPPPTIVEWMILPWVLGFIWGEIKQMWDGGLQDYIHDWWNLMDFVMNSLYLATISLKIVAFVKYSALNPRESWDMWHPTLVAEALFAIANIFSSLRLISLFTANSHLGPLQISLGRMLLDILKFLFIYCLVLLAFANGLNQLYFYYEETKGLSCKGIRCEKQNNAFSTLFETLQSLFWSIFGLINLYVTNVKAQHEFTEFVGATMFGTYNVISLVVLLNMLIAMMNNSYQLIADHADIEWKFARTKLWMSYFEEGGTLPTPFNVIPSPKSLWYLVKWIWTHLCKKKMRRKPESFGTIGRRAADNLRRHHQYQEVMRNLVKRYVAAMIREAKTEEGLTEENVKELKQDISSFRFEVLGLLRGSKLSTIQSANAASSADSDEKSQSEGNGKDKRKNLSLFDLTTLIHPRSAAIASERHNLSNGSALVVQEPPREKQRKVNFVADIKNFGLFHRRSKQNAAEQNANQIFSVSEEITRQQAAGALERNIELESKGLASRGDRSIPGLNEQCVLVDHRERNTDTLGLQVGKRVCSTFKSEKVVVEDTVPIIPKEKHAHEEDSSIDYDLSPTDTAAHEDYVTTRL

[6] = biological target: Short transient receptor potential channel 4 (Mus musculus) (UniProt Q9QUQ5); assay: inhibitors of mouse TRPC4 channel, confirmation, cell-based, second round, Fluo4, HEK293 TRPC4beta/mu-opioid, 1 µM (AID 2637;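 active means calcium signal ratio cut to more than 3 SD under the fully stimulated control mean yet still positive, in both repeats and the primary screen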); details: Fluo4 calcium flux, DAMGO, at 1 µM; hits give high values
[7] = biological target: Short transient receptor potential channel 4 (Mus musculus) (UniProt Q9QUQ5); assay: mouse TRPC4 channel activators, dose response, cell-based, HEK293 TRPC4/mu-opioid, Fluo-4 calcium (AID 434937;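 active means primary screen activator hit with a dose response curve and TRPC4 channel activation at any tested dose; inactive means no activation, no dose response, or not a primary hit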)
[8] = biological target: Short transient receptor potential channel 4 (Mus musculus) (UniProt Q9QUQ5); assay: mouse TRPC4 channel inhibitors, dose response, cell-based, HEK293 TRPC4/mu-opioid, Fluo-4 calcium (AID 434942;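 active means primary screen inhibitor hit that blocks the TRPC4 channel at some tested dose, yielding a dose curve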)
[9] = biological target: Short transient receptor potential channel 6 (Mus musculus) (UniProt Q61143); assay: inhibition of mouse TRPC6 channel, confirmation, selectivity assay for TRPC4 inhibitor project, cell-based, HEK293, membrane potential dye, duplicate (AID 434948;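 active means active in primary screen and both duplicates, each dropping signal beyond three positive-control SD with fluorescence still positive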); details: HEK293 TRPC6, membrane potential dye fluorescence, at 10 µM, stimulated with maximal-effect acetylcholine; hits give high values
Short transient receptor potential channel 6 (Mus musculus), sequence (Q61143 whole entry, looked up): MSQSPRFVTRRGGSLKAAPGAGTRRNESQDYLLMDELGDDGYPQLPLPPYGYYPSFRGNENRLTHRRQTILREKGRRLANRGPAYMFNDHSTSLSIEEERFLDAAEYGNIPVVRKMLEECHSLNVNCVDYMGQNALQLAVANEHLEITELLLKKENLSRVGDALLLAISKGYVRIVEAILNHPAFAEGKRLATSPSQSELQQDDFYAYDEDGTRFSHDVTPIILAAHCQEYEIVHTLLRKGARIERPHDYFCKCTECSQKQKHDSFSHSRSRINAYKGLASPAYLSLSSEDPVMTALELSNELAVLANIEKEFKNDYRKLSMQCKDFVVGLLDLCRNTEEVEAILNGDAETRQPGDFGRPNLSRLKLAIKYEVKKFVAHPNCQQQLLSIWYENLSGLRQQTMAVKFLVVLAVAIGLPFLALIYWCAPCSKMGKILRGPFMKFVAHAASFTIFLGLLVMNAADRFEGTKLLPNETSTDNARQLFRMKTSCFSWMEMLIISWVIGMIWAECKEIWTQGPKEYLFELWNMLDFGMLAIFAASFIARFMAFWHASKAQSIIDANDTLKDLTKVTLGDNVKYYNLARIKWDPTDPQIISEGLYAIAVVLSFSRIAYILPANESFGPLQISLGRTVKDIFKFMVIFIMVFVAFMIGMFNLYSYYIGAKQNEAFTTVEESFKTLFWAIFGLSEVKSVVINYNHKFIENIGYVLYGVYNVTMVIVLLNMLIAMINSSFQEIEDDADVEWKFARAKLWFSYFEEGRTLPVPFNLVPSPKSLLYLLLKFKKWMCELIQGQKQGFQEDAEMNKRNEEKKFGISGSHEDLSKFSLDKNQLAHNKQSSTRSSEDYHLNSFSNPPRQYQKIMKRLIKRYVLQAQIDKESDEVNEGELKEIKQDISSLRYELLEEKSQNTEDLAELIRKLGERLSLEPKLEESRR

[10] = biological target: Short transient receptor potential channel 6 (Mus musculus) (UniProt Q61143); assay: activation of mouse TRPC6 channel, confirmation, selectivity assay for TRPC4 activator project, cell-based, HEK293, membrane potential dye, duplicate (AID 434950;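 active means membrane potential signal rise above negative control mean plus 3 SD in both duplicates, also active in the earlier TRPC4 screen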;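 on activation: 0% = buffer only wells and 100% = acetylcholine maximal-effect wells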); details: HEK293 TRPC6, membrane potential fluorescence, at 10 µM; hits give high values
[11] = biological target: Short transient receptor potential channel 6 (Mus musculus) (UniProt Q61143); assay: TRPC6 potentiation by TRPC4 potentiator hits, confirmation, selectivity assay for TRPC4 potentiator project, HEK293 cells, membrane potential dye, duplicate (AID 434952); details: HEK293 TRPC6, membrane potential dye fluorescence, at 10 µM, maximal acetylcholine added after compound; hits give high values
[12] = biological target: Short transient receptor potential channel 4 (Mus musculus) (UniProt Q9QUQ5); assay: calcium flux activators in TRPC4/5HT1a cells, counter-screen for TRPC4 activator project, cell-based, second counter screen, HEK293 TRPC4/5HT1a, Fluo-4 (AID 434977;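 active means calcium signal rise above buffer-control mean plus 5 SD in both duplicates, and also a hit in the primary screen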); details: Fluo-4 calcium flux, at 10 µM; hits give high values
[13] = calcium flux inhibitors in TRPC4/5HT1a cells, confirmation, counter-screen for TRPC4 inhibitor project, cell-based, second counter screen, HEK293 TRPC4/5HT1a, Fluo-4 (AID 434978;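 active means primary screen active whose calcium signal fell more than 3 SD beyond the full-serotonin control mean in both duplicate plates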;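 further: serotonin given first at submaximal then at maximal dose after compound preincubation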); details: Fluo-4 calcium flux, at 10 µM, serotonin added to trigger calcium flux; hits give high values
[14] = system: TRPC4 (mouse), co-expressed with 5HT1a in HEK293; assay: calcium flux potentiators in TRPC4/5HT1a cells, confirmation, counter-screen for TRPC4 potentiator project, cell-based, second counter screen, HEK293 TRPC4/5HT1a, Fluo-4 (AID 434979;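 active means signal rise over 3 SD above mean of control wells given weak agonist, in both repeats and first screen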); details: Fluo-4 calcium flux, at 10 µM, serotonin added at its EC20 dose; hits give high values
[15] = calcium flux activation in mu-opioid HEK293 cells, confirmation, counter-screen for TRPC4 activator project, cell-based, HEK293 mu-opioid receptor line (AID 449723;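 active means hit in primary screen, with calcium signal over 5 SD above buffer well mean in both duplicates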;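 further: counter screen cells carry the mu-opioid receptor alone and lack TRPC4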); details: Fluo-4 calcium fluorescence, at 10 µM; hits give high values
[16] = calcium flux enhancement in mu-opioid HEK293 cells, confirmation, counter-screen for TRPC4 allosteric potentiator project, cell-based, HEK293 mu-opioid receptor line (AID 449724;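 active means calcium signal rise more than 3 SD above the low-dose agonist control mean, in both duplicate plates and the primary screen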); details: Fluo-4 calcium flux, at 10 µM, compound added before EC20 DAMGO stimulus; hits give high values
[17] = thallium flux activation in parental CHO cells, counter-screen for KCNQ1 potentiator project (AID 493006;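 active means duplicate-averaged activation above buffer control mean plus 5 SD of those controls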;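 further: fluorescence ratio of max minus min over baseline after K+ and Tl+ depolarization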); details: parental CHO-K1 cells, FluxOR thallium flux, at 10 µM; hits give high values
[18] = biological target: Potassium voltage-gated channel subfamily KQT member 1 (Homo sapiens) (UniProt P51787); assay: KCNQ1 potassium channel potentiators, confirmation, FluxOR thallium flux, CHO cells, duplicates (AID 493007;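 active means potentiation averaged over duplicate wells exceeding buffer-only control mean by more than 3 SD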;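 further: 0% = buffer-only wells and 100% = R-L3 activator control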); details: KCNQ1 cell line, FluxOR thallium flux fluorescence, at 10 µM; hits give high values, % of reference activator effect, buffer zero
Potassium voltage-gated channel subfamily KQT member 1 (Homo sapiens), sequence (P51787 whole entry, looked up): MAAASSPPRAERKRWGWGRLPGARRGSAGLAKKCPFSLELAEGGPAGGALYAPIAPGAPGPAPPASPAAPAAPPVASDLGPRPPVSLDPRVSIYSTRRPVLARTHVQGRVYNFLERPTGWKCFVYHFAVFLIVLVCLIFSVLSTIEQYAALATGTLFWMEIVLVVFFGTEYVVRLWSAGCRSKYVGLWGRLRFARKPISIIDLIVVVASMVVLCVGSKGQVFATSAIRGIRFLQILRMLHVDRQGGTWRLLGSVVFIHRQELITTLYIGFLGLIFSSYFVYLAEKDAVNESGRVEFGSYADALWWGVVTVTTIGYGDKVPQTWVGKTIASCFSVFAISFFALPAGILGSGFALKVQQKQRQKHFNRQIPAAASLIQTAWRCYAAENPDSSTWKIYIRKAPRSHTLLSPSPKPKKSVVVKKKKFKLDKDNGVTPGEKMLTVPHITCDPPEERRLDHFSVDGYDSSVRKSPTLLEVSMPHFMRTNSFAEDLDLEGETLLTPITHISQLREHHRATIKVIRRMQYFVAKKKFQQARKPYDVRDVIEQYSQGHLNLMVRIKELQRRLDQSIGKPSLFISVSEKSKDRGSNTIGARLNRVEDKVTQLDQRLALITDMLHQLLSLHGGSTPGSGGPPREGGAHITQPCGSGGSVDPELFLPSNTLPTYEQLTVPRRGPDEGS

[19] = biological target: Potassium voltage-gated channel subfamily KQT member 2 (Rattus norvegicus) (UniProt O88943); assay: rat KCNQ2 channel potentiation, selectivity assay for KCNQ1 potentiator project, KCNQ2-CHO-K1 cells (AID 493009;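 active means mean duplicate potentiation above the buffer control mean plus 5 SD of buffer wells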;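 further: assay conditions were tuned for KCNQ1 rather than KCNQ2 modulators; signal is max minus min fluorescence divided by baseline after thallium stimulus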); details: FluxOR thallium flux fluorescence, at 10 µM; hits give high values, scaled: buffer 0, activator control 100
Potassium voltage-gated channel subfamily KQT member 2 (Rattus norvegicus), sequence (O88943 whole entry, looked up): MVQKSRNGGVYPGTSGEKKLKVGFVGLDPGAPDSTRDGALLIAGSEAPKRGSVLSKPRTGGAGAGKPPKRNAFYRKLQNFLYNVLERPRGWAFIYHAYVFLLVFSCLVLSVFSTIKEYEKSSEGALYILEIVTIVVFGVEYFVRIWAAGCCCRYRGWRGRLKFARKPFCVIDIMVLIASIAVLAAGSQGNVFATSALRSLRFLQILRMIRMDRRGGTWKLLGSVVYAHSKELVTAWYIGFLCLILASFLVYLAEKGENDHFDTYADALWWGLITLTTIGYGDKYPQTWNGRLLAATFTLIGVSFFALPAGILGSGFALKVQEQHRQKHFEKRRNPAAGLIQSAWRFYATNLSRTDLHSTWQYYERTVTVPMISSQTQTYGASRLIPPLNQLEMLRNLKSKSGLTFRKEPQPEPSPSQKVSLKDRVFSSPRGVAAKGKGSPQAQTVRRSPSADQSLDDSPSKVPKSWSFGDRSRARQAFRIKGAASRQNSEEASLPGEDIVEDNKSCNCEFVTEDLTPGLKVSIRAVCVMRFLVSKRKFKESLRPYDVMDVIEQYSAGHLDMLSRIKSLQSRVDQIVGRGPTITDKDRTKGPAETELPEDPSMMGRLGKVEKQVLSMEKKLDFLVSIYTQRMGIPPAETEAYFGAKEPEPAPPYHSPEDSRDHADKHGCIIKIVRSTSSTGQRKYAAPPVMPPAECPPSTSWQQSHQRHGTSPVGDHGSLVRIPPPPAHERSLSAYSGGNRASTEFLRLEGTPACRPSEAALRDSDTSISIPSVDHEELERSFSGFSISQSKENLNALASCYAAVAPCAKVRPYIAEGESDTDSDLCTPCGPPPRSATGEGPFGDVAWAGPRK

[20] = biological target: Short transient receptor potential channel 4 (Mus musculus) (UniProt Q9QUQ5); assay: TRPC4 positive allosteric modulators, dose response, cell-based, HEK293 TRPC4/mu-opioid, Fluo-4 calcium, EC20 DAMGO (AID 434941;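 active means earlier screen potentiator hit that boosts the TRPC4 ion channel at some dose, with a dose response; inactive means no potentiation, no dose response, or not a prior hit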;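 further: calcium entry triggered by an EC20 dose of DAMGO at the co-expressed mu-opioid receptor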)

Cc1cccc(/C=N/NC(=O)c2cc(Br)ccc2O)n1
inactive: outcome [1] | outcome [2] | outcome [5] | outcome [6] | outcome [7] | outcome [8] | outcome [9] | outcome [10] | outcome [11] | outcome [12] | outcome [13] | outcome [15] | outcome [16]
active: potentiation [3] 24% | potentiation [4] 46% | potentiation [14] 100% | activation [17] 140% | potentiation [18] 48% | potentiation [19] 182%

O=c1[nH][nH]c(-c2ccccc2)c1C=Nc1ccc(Cl)cc1
active: potentiation [14] 79.8%
inactive: outcome [1] | outcome [2] | outcome [3] | outcome [4] | outcome [5] | outcome [6] | outcome [7] | outcome [8] | outcome [9] | outcome [10] | outcome [11] | outcome [12] | outcome [13] | outcome [15] | outcome [16]

O=C1C(Cl)=C(Nc2cccc(O)c2)C(=O)N1Cc1ccccc1
inactive: outcome [1] | outcome [2] | outcome [3] | outcome [5] | outcome [6] | outcome [7] | outcome [8] | outcome [9] | outcome [10] | outcome [11] | outcome [12] | outcome [13] | outcome [15] | outcome [16]
active: potentiation [4] 38% | potentiation [14] 20.8%

O=C(O)CCNc1nc(-c2ccccc2)c2cc(Br)ccc2n1
active: potentiation [3] 11% | potentiation [14] 24.1%
inactive: outcome [1] | outcome [2] | outcome [4] | outcome [5] | outcome [6] | outcome [7] | outcome [8] | outcome [9] | outcome [10] | outcome [11] | outcome [12] | outcome [13] | outcome [15] | outcome [16]

CCCCN(C)CCNC(=O)c1cc2c(-c3cccc(OC)c3)nn(C)c2s1
active: potentiation [14] 39.5%
inactive: outcome [1] | outcome [2] | outcome [3] | outcome [4] | outcome [5] | outcome [6] | outcome [7] | outcome [8] | outcome [9] | outcome [10] | outcome [11] | outcome [12] | outcome [13] | outcome [15] | outcome [16]

COc1ccc(CN2CCC(n3nccc3NC(=O)CCc3ccccc3)CC2)c(C)c1C
inactive: outcome [2] | outcome [3] | outcome [4] | outcome [5] | outcome [6] | outcome [20] | outcome [8] | outcome [9] | outcome [11] | outcome [12] | outcome [13] | outcome [14] | outcome [15] | outcome [16]
active: activation [1] 68% | activation [10] 72%

CN(C)C(CNC(=O)c1ccc2nc[nH]c2c1)c1ccccc1 (stereo not given)
inactive: outcome [2] | outcome [3] | outcome [4] | outcome [5] | outcome [6] | outcome [20] | outcome [8] | outcome [9] | outcome [10] | outcome [11] | outcome [12] | outcome [13] | outcome [14] | outcome [15] | outcome [16]
active: activation [1] 145%
